Experimental data: the supplement of paper PMC4466140

Assays:
Experiment in all cases: SPOT peptide array binding signal intensity (averaged, normalized) (arbitrary units (background-subtracted, floor 0; scale differs between SH3 domains)); higher = stronger binding of the SH3 domain to the peptide
CaNbp2 = molecular target: CaNbp2
Method: (§1)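 GST-tagged SH3 domains from S. cerevisiae (Sc), A. gossypii (Ag), C. albicans (Ca) and S. pombe (Sp) were incubated at 10 ug/ml overnight at 4 C on cellulose SPOT membranes carrying 292 synthetic 15-mer peptides mined from the S. cerevisiae proteome (cysteines replaced by serines). Binding was detected with anti-GST antibody, HRP secondary and chemiluminescence, quantified with Genespotter, and reported as normalized spot intensities averaged over biological replicates.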

CaRvs167 = molecular target: CaRvs167
Method: as §1

CaRvs167-3 = molecular target: CaRvs167-3
Method: as §1

CaSho1 = molecular target: CaSho1
Method: as §1

CaSla1-D1-D2 = molecular target: CaSla1-D1-D2
Method: as §1

CaSla1-D3 = molecular target: CaSla1-D3
Method: as §1

ScAbp1 = molecular target: ScAbp1
Method: as §1

ScBbc1 = molecular target: ScBbc1
Method: as §1

ScBem1-D1 = molecular target: ScBem1-D1
Method: as §1

ScBzz1-D1 = molecular target: ScBzz1-D1
Method: as §1

ScBzz1-D2 = molecular target: ScBzz1-D2
Method: as §1

ScCyk3 = molecular target: ScCyk3
Method: as §1

ScFus1 = molecular target: ScFus1
Method: as §1

ScHof1 = molecular target: ScHof1
Method: as §1

ScHse1 = molecular target: ScHse1
Method: as §1

ScLsb1 = molecular target: ScLsb1
Method: as §1

ScLsb2 = molecular target: ScLsb2
Method: as §1

ScLsb3 = molecular target: ScLsb3
Method: as §1

ScLsb4 = molecular target: ScLsb4
Method: as §1

ScMyo3 = molecular target: ScMyo3
Method: as §1

ScMyo5 = molecular target: ScMyo5
Method: as §1

ScNbp2 = molecular target: ScNbp2
Method: as §1

ScPex13 = molecular target: ScPex13
Method: as §1

ScRvs167 = molecular target: ScRvs167
Method: as §1

ScSho1 = molecular target: ScSho1
Method: as §1

ScSla1-D1-D2 = molecular target: ScSla1-D1-D2
Method: as §1

ScSla1-D3 = molecular target: ScSla1-D3
Method: as §1

SpAbp1-D1 = molecular target: SpAbp1-D1
Method: as §1

SpBbc1 = molecular target: SpBbc1
Method: as §1

SpBzz1-D1 = molecular target: SpBzz1-D1
Method: as §1

SpBzz1-D2 = molecular target: SpBzz1-D2
Method: as §1

SpCyk3 = molecular target: SpCyk3
Method: as §1

SpHof1 = molecular target: SpHof1
Method: as §1

SpHof1-2 = molecular target: SpHof1-2
Method: as §1

SpHof1-3 = molecular target: SpHof1-3
Method: as §1

SpHse1 = molecular target: SpHse1
Method: as §1

SpLsb1 = molecular target: SpLsb1
Method: as §1

SpLsb4 = molecular target: SpLsb4
Method: as §1

SpMyo1 = molecular target: SpMyo1
Method: as §1

SpNbp2 = molecular target: SpNbp2
Method: as §1

SpPex13 = molecular target: SpPex13
Method: as §1

SpRvs167 = molecular target: SpRvs167
Method: as §1

SpSla1-D1-D2 = molecular target: SpSla1-D1-D2
Method: as §1

SpSla1-D3 = molecular target: SpSla1-D3
Method: as §1

AgAbp1 = molecular target: AgAbp1
Method: as §1

AgBbc1 = molecular target: AgBbc1
Method: as §1

AgBem1-D1 = molecular target: AgBem1-D1
Method: as §1

AgBzz1-D1 = molecular target: AgBzz1-D1
Method: as §1

AgBzz1-D2 = molecular target: AgBzz1-D2
Method: as §1

AgCyk3 = molecular target: AgCyk3
Method: as §1

AgFus1 = molecular target: AgFus1
Method: as §1

AgHof1 = molecular target: AgHof1
Method: as §1

AgHse1 = molecular target: AgHse1
Method: as §1

AgLsb1 = molecular target: AgLsb1
Method: as §1

AgLsb4 = molecular target: AgLsb4
Method: as §1

AgMyo5 = molecular target: AgMyo5
Method: as §1

AgNbp2 = molecular target: AgNbp2
Method: as §1

AgRvs167 = molecular target: AgRvs167
Method: as §1

AgSho1 = molecular target: AgSho1
Method: as §1

AgSla1-D1-D2 = molecular target: AgSla1-D1-D2
Method: as §1

AgSla1-D3 = molecular target: AgSla1-D3
Method: as §1

CaAbp1-D1 = molecular target: CaAbp1-D1
Method: as §1

CaAbp1-D2 = molecular target: CaAbp1-D2
Method: as §1

CaBbc1 = molecular target: CaBbc1
Method: as §1

CaBem1-D1 = molecular target: CaBem1-D1
Method: as §1

CaBzz1-D1 = molecular target: CaBzz1-D1
Method: as §1

CaBzz1-D2 = molecular target: CaBzz1-D2
Method: as §1

CaCyk3 = molecular target: CaCyk3
Method: as §1

CaFus1 = molecular target: CaFus1
Method: as §1

CaHof1 = molecular target: CaHof1
Method: as §1

CaHse1 = molecular target: CaHse1
Method: as §1

CaLsb1 = molecular target: CaLsb1
Method: as §1

CaLsb4 = molecular target: CaLsb4
Method: as §1

CaMyo5 = molecular target: CaMyo5
Method: as §1

Binder: RKRRTHLRLPLIRSN
- SPOT peptide array binding signal intensity (CaNbp2): 406
- SPOT peptide array binding signal intensity (CaRvs167): 19
- SPOT peptide array binding signal intensity (CaRvs167-3): 42
- SPOT peptide array binding signal intensity (CaSho1): 478
- SPOT peptide array binding signal intensity (CaSla1-D1-D2): ≤ 0
- SPOT peptide array binding signal intensity (CaSla1-D3): 4.62
- SPOT peptide array binding signal intensity (ScAbp1): 27
- SPOT peptide array binding signal intensity (ScBbc1): 31.1
- SPOT peptide array binding signal intensity (ScBem1-D1): 61.2
- SPOT peptide array binding signal intensity (ScBzz1-D1): 15.5
- SPOT peptide array binding signal intensity (ScBzz1-D2): 21.2
- SPOT peptide array binding signal intensity (ScCyk3): 98
- SPOT peptide array binding signal intensity (ScFus1): 573
- SPOT peptide array binding signal intensity (ScHof1): 2.75
- SPOT peptide array binding signal intensity (ScHse1): 1680
- SPOT peptide array binding signal intensity (ScLsb1): 0.25
- SPOT peptide array binding signal intensity (ScLsb2): 1
- SPOT peptide array binding signal intensity (ScLsb3): 532
- SPOT peptide array binding signal intensity (ScLsb4): 29.8
- SPOT peptide array binding signal intensity (ScMyo3): ≤ 0
- SPOT peptide array binding signal intensity (ScMyo5): 0.625
- SPOT peptide array binding signal intensity (ScNbp2): 164
- SPOT peptide array binding signal intensity (ScPex13): 1.12
- SPOT peptide array binding signal intensity (ScRvs167): 16.8
- SPOT peptide array binding signal intensity (ScSho1): 1440
- SPOT peptide array binding signal intensity (ScSla1-D1-D2): 268
- SPOT peptide array binding signal intensity (ScSla1-D3): 9.5
- SPOT peptide array binding signal intensity (SpAbp1-D1): 91.2
- SPOT peptide array binding signal intensity (SpBbc1): 2.5
- SPOT peptide array binding signal intensity (SpBzz1-D1): 189
- SPOT peptide array binding signal intensity (SpBzz1-D2): ≤ 0
- SPOT peptide array binding signal intensity (SpCyk3): 2
- SPOT peptide array binding signal intensity (SpHof1): 299
- SPOT peptide array binding signal intensity (SpHof1-2): 9
- SPOT peptide array binding signal intensity (SpHof1-3): 1060
- SPOT peptide array binding signal intensity (SpHse1): 622
- SPOT peptide array binding signal intensity (SpLsb1): 0.5
- SPOT peptide array binding signal intensity (SpLsb4): 260
- SPOT peptide array binding signal intensity (SpMyo1): 9
- SPOT peptide array binding signal intensity (SpNbp2): 350
- SPOT peptide array binding signal intensity (SpPex13): 13
- SPOT peptide array binding signal intensity (SpRvs167): 9.33
- SPOT peptide array binding signal intensity (SpSla1-D1-D2): ≤ 0
- SPOT peptide array binding signal intensity (SpSla1-D3): ≤ 0

Binder: LKVTPGRRAPTISKI
- SPOT peptide array binding signal intensity (AgAbp1): 22
- SPOT peptide array binding signal intensity (AgBbc1): 41
- SPOT peptide array binding signal intensity (AgBem1-D1): 63.5
- SPOT peptide array binding signal intensity (AgBzz1-D1): 81
- SPOT peptide array binding signal intensity (AgBzz1-D2): 24
- SPOT peptide array binding signal intensity (AgCyk3): 3
- SPOT peptide array binding signal intensity (AgFus1): 22
- SPOT peptide array binding signal intensity (AgHof1): 15
- SPOT peptide array binding signal intensity (AgHse1): 18.5
- SPOT peptide array binding signal intensity (AgLsb1): ≤ 0
- SPOT peptide array binding signal intensity (AgLsb4): ≤ 0
- SPOT peptide array binding signal intensity (AgMyo5): 5.5
- SPOT peptide array binding signal intensity (AgNbp2): 1920
- SPOT peptide array binding signal intensity (AgRvs167): 1.17
- SPOT peptide array binding signal intensity (AgSho1): ≤ 0
- SPOT peptide array binding signal intensity (AgSla1-D1-D2): 7.5
- SPOT peptide array binding signal intensity (AgSla1-D3): 1
- SPOT peptide array binding signal intensity (CaAbp1-D1): 435
- SPOT peptide array binding signal intensity (CaAbp1-D2): 160
- SPOT peptide array binding signal intensity (CaBbc1): 247
- SPOT peptide array binding signal intensity (CaBem1-D1): 5
- SPOT peptide array binding signal intensity (CaBzz1-D1): 154
- SPOT peptide array binding signal intensity (CaBzz1-D2): 148
- SPOT peptide array binding signal intensity (CaCyk3): 18
- SPOT peptide array binding signal intensity (CaFus1): ≤ 0
- SPOT peptide array binding signal intensity (CaHof1): 0.5
- SPOT peptide array binding signal intensity (CaHse1): 0.5
- SPOT peptide array binding signal intensity (CaLsb1): ≤ 0
- SPOT peptide array binding signal intensity (CaLsb4): ≤ 0
- SPOT peptide array binding signal intensity (CaMyo5): 6.25
- SPOT peptide array binding signal intensity (CaNbp2): 2720
- SPOT peptide array binding signal intensity (CaRvs167): 1.5
- SPOT peptide array binding signal intensity (CaRvs167-3): 27.5
- SPOT peptide array binding signal intensity (CaSho1): 15.5
- SPOT peptide array binding signal intensity (CaSla1-D1-D2): 56
- SPOT peptide array binding signal intensity (CaSla1-D3): 1.5
- SPOT peptide array binding signal intensity (ScAbp1): 21
- SPOT peptide array binding signal intensity (ScBbc1): 1.75
- SPOT peptide array binding signal intensity (ScBem1-D1): 9
- SPOT peptide array binding signal intensity (ScBzz1-D1): 26
- SPOT peptide array binding signal intensity (ScBzz1-D2): 5.5
- SPOT peptide array binding signal intensity (ScCyk3): 10
- SPOT peptide array binding signal intensity (ScFus1): 0.5
- SPOT peptide array binding signal intensity (ScHof1): ≤ 0
- SPOT peptide array binding signal intensity (ScHse1): 99
- SPOT peptide array binding signal intensity (ScLsb1): ≤ 0
- SPOT peptide array binding signal intensity (ScLsb2): 3
- SPOT peptide array binding signal intensity (ScLsb3): 21.5
- SPOT peptide array binding signal intensity (ScLsb4): ≤ 0
- SPOT peptide array binding signal intensity (ScMyo3): 39.5
- SPOT peptide array binding signal intensity (ScMyo5): 20.2
- SPOT peptide array binding signal intensity (ScNbp2): 4490
- SPOT peptide array binding signal intensity (ScPex13): ≤ 0
- SPOT peptide array binding signal intensity (ScRvs167): 0.333
- SPOT peptide array binding signal intensity (ScSho1): 33
- SPOT peptide array binding signal intensity (ScSla1-D1-D2): 61.5
- SPOT peptide array binding signal intensity (ScSla1-D3): 32.8
- SPOT peptide array binding signal intensity (SpAbp1-D1): 170
- SPOT peptide array binding signal intensity (SpBbc1): 1
- SPOT peptide array binding signal intensity (SpBzz1-D1): 332
- SPOT peptide array binding signal intensity (SpBzz1-D2): 1.25
- SPOT peptide array binding signal intensity (SpCyk3): 1.5
- SPOT peptide array binding signal intensity (SpHof1): 37.8
- SPOT peptide array binding signal intensity (SpHof1-2): 0.5
- SPOT peptide array binding signal intensity (SpHof1-3): 165
- SPOT peptide array binding signal intensity (SpHse1): 67.8
- SPOT peptide array binding signal intensity (SpLsb1): ≤ 0
- SPOT peptide array binding signal intensity (SpLsb4): 30
- SPOT peptide array binding signal intensity (SpMyo1): 352
- SPOT peptide array binding signal intensity (SpNbp2): 8
- SPOT peptide array binding signal intensity (SpPex13): ≤ 0
- SPOT peptide array binding signal intensity (SpRvs167): ≤ 0
- SPOT peptide array binding signal intensity (SpSla1-D1-D2): 4
- SPOT peptide array binding signal intensity (SpSla1-D3): ≤ 0
